According to PubChem BioAssay AID1421 (Emory University Molecular Libraries Screening Center, 2008):
Screen size: about 1,300 compounds; about 140 (11%) were called active. No rule for the calls is given here. The list is a sample of the results. Potency and affinity values are given separately.

molecular target: Prostaglandin E2 receptor EP2 subtype (Homo sapiens) (UniProt P43116); experiment: EP2 receptor modulators, dose response, cell-based, human EP2, PGE2 EC50 shift (AID 1421); details: EP2-expressing cells, PGE2 EC50 shift by compound; at 20 µM
Sequence (P43116 whole entry, looked up): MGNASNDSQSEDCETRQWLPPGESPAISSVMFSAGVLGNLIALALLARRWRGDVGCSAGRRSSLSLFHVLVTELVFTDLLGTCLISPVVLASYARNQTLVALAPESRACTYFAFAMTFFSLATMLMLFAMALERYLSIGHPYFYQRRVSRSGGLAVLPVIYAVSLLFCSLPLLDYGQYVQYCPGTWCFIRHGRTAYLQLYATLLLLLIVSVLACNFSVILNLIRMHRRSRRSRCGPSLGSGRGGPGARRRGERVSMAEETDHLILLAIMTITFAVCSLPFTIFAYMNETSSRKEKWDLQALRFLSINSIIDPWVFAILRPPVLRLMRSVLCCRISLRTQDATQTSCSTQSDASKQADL

PGE2 EC50 with compound, inactive:
CC(=O)N1N=C2/C(=C/c3ccccc3)CCCC2C1c1ccccc1 (stereo not drawn) 0.44 nM
CCN=C1S/C(=C\c2ccc(O)c(OCC)c2)C(=O)N1CC 0.39 nM
CCCCOP(=O)(OCCCC)C(Nc1ccccc1)c1ccc2c(c1)OCO2 (stereo not drawn) 0.36 nM
CC(C)N(CCNC(=O)c1oc(=O)c2ccccc2c1-c1ccccc1)Cc1ccco1 0.81 nM
Oc1ccc(/C=N/N(Cc2ccccc2)c2ccccc2)cc1 0.73 nM
C/C(=N\N(Cc1ccccc1)c1ccccc1)c1cccnc1 0.37 nM
c1ccc(-c2ccccc2-c2nc(-c3cccnc3)no2)cc1 0.05 nM
Cc1scc(-c2n[nH]c(=S)n2Cc2ccccc2)c1C 0.54 nM
COc1ccc(N2CCN(c3nc4c(c(=O)n(C)c(=O)n4C)n3Cc3ccccc3)CC2)cc1 0.9 nM
Cc1cc(NC(=O)C2=C(O)c3ccccc3S(=O)(=O)N2C)no1 0.77 nM
Cc1ccccc1NC1=C(C(=O)c2ccccc2)N(C)S(=O)(=O)c2ccccc21 0.78 nM
CCOC(=O)CC(=O)CSc1nc(-c2ccc3c(c2)OCO3)cc(C(F)(F)F)c1C#N 1.22 nM
Cc1noc(C)c1CSc1nc2ccccc2c(=O)n1-c1ccc(Cl)cc1 0.51 nM
Cc1noc(C)c1CSc1nc2ccccc2c(=O)n1-c1ccc(F)cc1F 0.51 nM
CSc1nc(Oc2ccccc2)c2sccc2n1 0.62 nM
CCOC(=O)n1c(=O)n(Cc2ccc(Cl)c(Cl)c2)c2ccccc21 0.31 nM
COC(=O)c1cc(Br)c(=O)n(-c2nccs2)c1 17 nM
C=C(C)COc1ccc2c(c1)CC[C@@H]1[C@H]3C/C(=N/O)C(=O)[C@]3(C)CC[C@@H]21 0.41 nM
Cc1cccc(OC(=O)c2sc(Cl)nc2C)c1 0.61 nM
Cc1noc(C)c1CSc1ncnc2sc(C)c(C)c12 0.35 nM
O=C(Nc1ccc2c(c1)OCO2)c1cccc2c1C(=O)N(C1CCCCC1)C2 0.58 nM
CCOP(=O)(OCC)c1nc(-c2cccc3ccccc23)oc1N1CCCCC1 0.42 nM
CCc1nc(N2CCC(C)CC2)c2oc3ccccc3c2n1 0.32 nM
O=C(c1ccc2c(c1)OCO2)N(Cc1cccs1)C1(C(=O)NC2CCCCC2)CCCCC1 0.42 nM
O=C(COc1ccc(Br)cc1)Nc1ccc(-c2nnc(-c3ccco3)o2)cc1 0.53 nM
Cc1ccc2nc(N3CCC(C(=O)O)CC3)nc(-c3ccccc3)c2c1 0.5 nM
Cc1ccc(-n2c(Cc3cccc4ccccc34)n[nH]c2=S)c(C)c1 0.39 nM
CN(C)Cc1ccccc1Sc1cccc2ccccc12 0.37 nM
Cc1ccnc(SCC(=O)n2c3c(c4ccccc42)CC(C)CC3)n1 (stereo not drawn) 0.26 nM
COc1ccccc1-c1nnc(SCC(=O)c2ccc(C3CCCCC3)cc2)n1Cc1ccco1 0.46 nM
O=C(CN1CCN(Cc2ccccc2)CC1)Nc1ccccc1-c1ccccc1 0.83 nM
CCOC(=O)C1=NN(c2cccc(C)c2)C2(S1)SC(C(C)=O)=C(C)N2c1ccccc1 (stereo not drawn) 0.51 nM
Cc1ccccc1-n1c(Cn2c(=O)sc3ccccc32)nnc1SCC(=O)N1CCCC1 0.82 nM
Cc1cc(C)c2nc(N3CCCN(C(=O)c4ccco4)CC3)c(C#N)cc2c1 0.66 nM
COc1ccc(C2CC(c3cccs3)=NN2C(=O)c2ccc(Br)o2)cc1 (stereo not drawn) 0.71 nM
O=C1C2C3c4ccccc4C(c4ccccc43)C2c2nc3ccccc3n21 (stereo not drawn) 0.5 nM
COc1cc(C)c(NC(c2ccccc2)c2ccccc2)cc1OC 0.74 nM
c1ccc(-c2csc3ncnc(N4CCc5ccccc5C4)c23)cc1 0.28 nM
CCOC(=O)C(Cc1ccccc1)(NC(C)=O)C(=O)OCC 1.39 nM
O=C(O)CCCCCCCCCCCc1ccccc1 0.7 nM
O=c1c(O)c(-c2ccccc2)oc2ccc3occc3c12 0.43 nM
CCCCc1ccc(-n2c(Cc3cccs3)n[nH]c2=S)cc1 0.6 nM
CCCCc1n[nH]c(=S)n1Cc1ccc(Cl)cc1 0.62 nM
Cc1sc2ncnc(N(C)Cc3cccs3)c2c1C 0.78 nM
Cc1onc(-c2ccccc2)c1C(=O)N(Cc1ccco1)Cc1cccs1 0.49 nM
COc1cccc2[nH]c3c(N4CCCCC4)ncnc3c12 54.6 nM
O=C(c1cc2sccc2n1Cc1ccc(F)cc1)N1CCCc2ccccc21 0.27 nM
Cc1ccc(-c2nc3ccccc3nc2Cl)cc1 0.45 nM
CCOC(=O)c1c(NC(=O)CSC(=S)N(C)C)sc(C)c1C 0.55 nM
CCCOP(=O)(OCCC)C(Nc1cccc(C(F)(F)F)c1)c1ccc(C)cc1 (stereo not drawn) 0.23 nM
CCOP(=O)(OCC)c1nc(-c2cccc3ccccc23)oc1NCc1ccccc1 0.31 nM
CCOP(=O)(OCC)c1nc(-c2cccc3ccccc23)oc1NCCc1ccc(OC)cc1 0.72 nM
CCOC(=O)c1c(NC(=O)CN2C(=O)NC3(CCCCCC3)C2=O)sc(C)c1-c1ccc(C)cc1 0.74 nM
CCOP(=O)(OCC)c1nc(-c2ccc(C)cc2)oc1NCc1ccccc1 0.46 nM
Cc1ccccc1Nc1c(-c2ccccn2)nc2ccccn12 0.67 nM
COC(=O)c1cc2ccsc2n1Cc1ccccc1F 0.49 nM
CSc1nc(Sc2ccccc2Cl)c2ccccc2n1 0.41 nM
CCOC(=O)c1ccccc1NC(=O)CSc1ncc(C(=O)OCC)c(N)n1 0.55 nM
Cc1ccc(S(=O)(=O)n2c3ccc(F)cc3c3nc(C)sc32)cc1 0.2 nM
C=CCn1c(SCC(N)=O)nc(C)cc1=O 0.82 nM
C=CCn1c(SCc2c(C)noc2C)nc2sc(C)c(C)c2c1=O 0.57 nM
CC(=O)Nc1ccc(C2=NN(c3ccccc3)C(c3cccs3)C2)cc1 (stereo not drawn) 0.32 nM
CCCCCn1c(CN2CCN(c3cc(Cl)ccc3C)CC2)nc2c1c(=O)[nH]c(=O)n2C 1.94 nM
Brc1ccc(Cn2c(-c3cncs3)nc3ccccc32)cc1 0.43 nM
CCn1c2ccccc2c2cc(/C=N/n3c(C)nnc3C)ccc21 0.04 nM
Cc1ccccc1OCc1nc2ccccc2c(=O)n1/N=C/c1ccco1 0.61 nM
CN(c1ccccc1)C1CCCCC1NS(=O)(=O)c1ccc(Cl)cc1 (stereo not drawn) 0.38 nM
N#CCSc1nc2c(c(C3CC=CCC3)c1C#N)CCC2 (stereo not drawn) 0.5 nM
CSc1ccccc1NC(=O)COc1ccc(Cl)cc1C 0.35 nM
CN(CC(=O)Nc1ccccc1-c1ccccc1)Cc1ccccc1Cl 0.6 nM
C(=N\N1CCN(C2c3ccccc3-c3ccccc32)CC1)/c1cccnc1 0.43 nM
COC(=O)c1c(NC(NC(=O)C(C)C)C(Cl)(Cl)Cl)sc2c1CCCC2 (stereo not drawn) 0.51 nM
N/C(CSc1nc(-c2ccccc2)c(-c2ccccc2)o1)=N\O 0.37 nM
O=C(O)CSc1cc(-c2ccccc2)nc2ccccc12 1.19 nM
C=CCC(=O)OCCCCCCOc1ccc(C(=O)O)cc1 0.73 nM
CC(C)Oc1ccc(/C=C(/NC(=O)c2ccccc2)C(=O)NCCC(=O)O)cc1 0.98 nM
Cc1ccc(C(=O)OCC(=O)Nc2ccccc2Sc2ccccc2)cc1C 0.26 nM
CN(/N=C/C=C/c1ccccc1)C1=NS(=O)(=O)c2ccccc21 0.14 nM
CCC(C)(C)n1nnnc1C(c1ccncc1)N1CCC(Cc2ccccc2)CC1 (stereo not drawn) 1.27 nM
CC1(c2cc([N+](=O)[O-])cc([N+](=O)[O-])c2)CC(C)(C)N(C(=O)c2ccccc2)c2ccccc21 (stereo not drawn) 0.35 nM
CC1=CC(C)(C)N(S(=O)(=O)c2ccc(C)cc2)c2cc(C)ccc21 0.39 nM
CCOP(=O)(OCC)c1nc(-c2ccccc2)oc1NCc1ccccc1 0.36 nM
O=C(O)c1cccc(NN=C2c3ccccc3-c3ccccc32)c1 0.74 nM
O=c1c2oc3ccccc3c2[nH]c(=S)n1-c1ccccc1 1.48 nM
CN=C1CC(SC)=C1c1ccc(C)cc1 2.68 nM
Cc1cc(O)c(C=O)c2c1C(=O)Oc1c(C)c(O)c3c(c1O2)C(O)OC3=O (stereo not drawn) 0.42 nM
O=C(NNc1ccc([N+](=O)[O-])cc1[N+](=O)[O-])C1C2CCCCC21 (stereo not drawn) 1.49 nM
CCOC(=O)C1=C(C)N(C)C(C)=C(C(=O)OCC)C1c1ccsc1 0.71 nM
O=C(Oc1ccc(-c2nccc(-c3ccccn3)n2)cc1)c1cccc(C(F)(F)F)c1 1.38 nM
FC(F)(F)c1cccc(-c2cc3ccccc3nc2N2CCCC2)c1 0.54 nM
CCCCOc1cc(C)nc(NCc2ccccc2)n1 0.31 nM
COc1cnc(SCc2c(Cl)cccc2Cl)nc1Cl 0.18 nM
COC(=O)CSc1nc2c(c(C3CC=CCC3)c1C#N)CCC2 (stereo not drawn) 0.61 nM
